Sampled rows, rich in hits. Any-hit rate of the full collection: about 19%.
ASM inhibitor – inhibitors of human secretory acid sphingomyelinase. P17405. placental ASM, HMU-PC fluorogenic substrate, 60 min. Potency, µM (doses to about 57.5 µM), inactives show at the highest dose activity change, negative = inhibition, hits mostly inhibitors. 340,000 tested, 0.006% active. AID 504937; further: potency means the concentration at half of the fitted maximal effect
Target sequence (P17405 47-631 limits assumed): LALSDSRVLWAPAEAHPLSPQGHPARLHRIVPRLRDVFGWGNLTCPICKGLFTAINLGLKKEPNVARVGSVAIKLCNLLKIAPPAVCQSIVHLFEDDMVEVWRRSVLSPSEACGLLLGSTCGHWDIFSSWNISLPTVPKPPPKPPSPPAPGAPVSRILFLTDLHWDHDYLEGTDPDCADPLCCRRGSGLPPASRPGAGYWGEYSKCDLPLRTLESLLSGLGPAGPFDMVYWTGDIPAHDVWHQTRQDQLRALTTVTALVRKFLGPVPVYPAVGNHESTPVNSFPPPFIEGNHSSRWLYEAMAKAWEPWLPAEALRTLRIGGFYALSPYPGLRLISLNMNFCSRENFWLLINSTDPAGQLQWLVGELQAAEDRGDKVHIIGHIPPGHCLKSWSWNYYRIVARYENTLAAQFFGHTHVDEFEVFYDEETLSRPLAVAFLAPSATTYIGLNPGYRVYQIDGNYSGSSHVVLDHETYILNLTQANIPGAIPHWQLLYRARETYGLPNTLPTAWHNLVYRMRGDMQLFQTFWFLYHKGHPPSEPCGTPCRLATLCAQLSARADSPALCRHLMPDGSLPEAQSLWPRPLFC
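Fluorogenic HMU-PC substrate (9 uM final) is turned over by placental ASM in 60 min at 37 C after a 10 min compound preincubation. Reaction ended by alkaline stop (pH 10), with fluorescence read at 386/447 nm.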
TDP1 cell CPT – growth inhibition of DT40 Tdp1-/-;hTDP1 cells with camptothecin (screen for TDP1 inhibitors); chicken DT40 Tdp1-/-;hTDP1 cells + 20 nM CPT, ATP luminescence, 48 h; Potency, µM (doses to about 46.2 µM), inactives show at the top dose activity change, negative = growth inhibition, actives largely listed as inhibitors; 420,000 tested, 12% active; further: potency means the concentration at half of the fitted maximal effect; on the % scale 0 is the no-effect control and ±100 the full control effect; nearly all actives have a fitted effect of over 55% in size
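Chicken DT40 Tdp1-/- cells complemented with human TDP1, 400 cells/well, exposed to compounds plus 20 nM camptothecin for at least 48 h at 37 C; viability read as ATP content by CellTiter-Glo luminescence.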
IL-1B inflam inh – inhibitors of inflammasome signaling (IL-1 beta secretion); THP-1 LPS/ATP IL-1B secretion, AlphaLISA, 16 h; active compounds read low; activity change, % at 57.5 µM; 360,000 tested, 4.7% active; AID 743279; in the data active means activity change below about -50%; inconclusive means mostly about -30% to -49%; further: on the % scale 0 is the no-effect control and ±100 the full control effect
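Secreted IL-1B measured by AlphaLISA bead assay after 16 h compound exposure of THP-1 cells; compounds (final up to 57.5 uM) added 1 h before LPS (250 ng/mL) and ATP (1.25 mM) stimulation; lower signal means less secretion.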
TGFb SMAD3 inh – inhibitors of TGF-b signaling. HepG2 CAGA-GFP TGF-b/SMAD3 reporter, GFP fluorescence, 18 h; TGF-beta stimulated, 500 pg/mL final. Potency, µM (series often up to 46.1 µM), inactives show at the top dose activity, negative = inhibition, actives largely listed as inhibitors. 410,000 tested, 1.2% active; further: potency means the concentration at half of the fitted maximal effect; on the % scale 0 is the no-effect control and ±100 the full control effect; nearly all actives have a fitted effect of over 65% in size
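Inhibition was scored as loss of TGF-beta-induced (500 pg/mL final, 18 hours, 37 degrees C) GFP in HEPG2 cells carrying a CAGA-GFP reporter, in DMEM with 1% FBS. Well GFP was summed per cell; Activity was normalised to unstimulated and stimulated DMSO wells, then concentration-response fitting.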
HepG2 tox – counter-screen for TGF-b inhibitors: cytotoxicity in HepG2 cells | HepG2 CAGA-GFP viability, ATP luminescence, 18 h | Potency, µM (doses to about 46.1 µM), for the others: top-dose activity change, negative = cytotoxicity, actives largely listed as cytotoxic | 410,000 tested, 0.76% active | AID 588856; further: potency means the concentration at half of the fitted maximal effect
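HepG2 CAGA-GFP cells (1000/well, DMEM with 1% FBS) received compound, then TGF-beta at 500 pg/mL final, and were incubated 18 hours at 37 degrees C. Viability was read by CellTiter-Glo luminescence. Media-only wells were set as complete cell-killing and DMSO as no toxicity.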
DT40 TDP1 no CPT – qHTS for Inhibitors of human tyrosyl-DNA phosphodiesterase 1 (TDP1): qHTS in cells in absence of CPT; DT40 Tdp1-/- hTDP1 cells, no CPT, ATP luminescence, 48 h; Potency, µM (doses to about 46.2 µM), inactives show top-dose activity change, negative = growth inhibition, usual class: inhibitors; 420,000 tested, 15% active; AID 686978, 2013; further: potency means the concentration at half of the fitted maximal effect; on the % scale 0 is the no-effect control and ±100 the full control effect; nearly all actives have a fitted effect of over 55% in size
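Growth kinetics read by CellTiter-Glo luminescence after ≥48 hr at 37 °C. Cells: DT40 Tdp1-/- stably carrying human TDP1, 400 per well, compound exposure in the absence of CPT (DMSO vehicle).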
Numbers without * were called inactive; i = inactive; ? = inconclusive; · = no result given. Unless noted, the call rests on the fitted dose curve; in most records, active means well fitted curve in the direction sought with a large enough effect; inconclusive means small, poorly fitted or top-dose-only effect, or another doubt; inactive means no such curve, though single readings can be large; an effect the other way counts as inactive or inconclusive.

SMILES	ASM inhibitor	TDP1 cell CPT	IL-1B inflam inh	TGFb SMAD3 inh	HepG2 tox	DT40 TDP1 no CPT
COc1ccc(C(=O)CSc2nc3nn(-c4ccccc4)c(=O)c-3c3n2CCCCC3)c(OC)c1	·	?	-17.9	-3.0%	-25.6%	?
Clc1cccc(CN2CCSCC2)c1Cl	-0.4%	2.0%	3.3	-13.6%	-8.4%	-3.0%
CCCCC(CC)COC(=O)C(C#N)=C(c1ccccc1)c1ccccc1 (configuration not stated)	-0.6%	?	8.2	1.0%	-7.3%	18.4µM*
CCN(CC)CCOc1ccc2c(c1)C(=O)c1cc(OCCN(CC)CC)ccc1-2	·	14.6µM*	·	·	·	10.3µM*
CCN1C(=O)C(CC(=O)Nc2cccc(C(C)=O)c2)S/C1=N\c1ccccn1 (configuration not stated)	4.8%	?	-3.3	-24.0%	5.4%	?
CC(CCc1ccccc1)NC(=O)c1nnc(Cc2ccc(Cl)cc2)o1 (configuration not stated)	-6.8%	29.1µM*	-59.0*	-13.5%	-17.2%	?
CCC(=O)Nc1cccc(-n2nnnc2SCC(=O)N(C(C)C)C(C)C)c1	-0.6%	4.0%	47.4	5.4%	4.6%	?
CC(NC(=O)CCl)c1ccc(Cl)c(Cl)c1 (configuration not stated)	2.9%	16.4µM*	-102.9*	?	17.8µM*	18.4µM*
CC(C)C(=O)Nc1ccc(Oc2ccc3c(c2)C(=O)NC3=O)cc1	-1.0%	-3.7%	6.0	?	20.6%	9.2%
CCOC(=O)C1CCCN(C(=O)c2cc(-c3ccccc3)nc3ccccc23)C1 (configuration not stated)	1.4%	0.2%	27.8	-5.9%	2.1%	4.0%
COCCNc1nc2cc(-c3ccccc3OC)sc2c(=O)n1C	·	18.4µM*	40.7	-16.9%	1.0%	13µM*
COc1cccc(/C=N/Nc2cc(N3CCOCC3)ncn2)c1O	177.5%	5.8µM*	-89.9*	?	-64.7%	6.51µM*
CCCCC(=O)OC1=C(C(C)=O)N(Cc2ccccc2)S(=O)(=O)c2ccccc21	·	?	·	-0.3%	1.1%	?
COc1ccc([N+](=O)[O-])cc1NC(=O)C(C)N1CCCC1 (configuration not stated)	3.5%	13.6%	5.7	-9.2%	-10.1%	-13.9%
CCOc1cccc2c1OC(c1cc(OC)c(OC)c(OC)c1)N1N=C(c3ccc(C)o3)CC21 (configuration not stated)	-0.4%	?	?	-29.6%	-31.6%	25.9µM*
O=C(NCCC1CCCCN1S(=O)(=O)c1ccccc1)C(=O)NCc1ccc(F)cc1 (configuration not stated)	2.3%	?	-24.6	-6.7%	-11.4%	18.4µM*
COc1ccc(CC(=O)NC2CCS(=O)(=O)C2)cc1 (configuration not stated)	2.8%	-18.1%	-9.3	6.5%	4.2%	0.6%
Cc1ccc(C(=O)NCC(=O)OCc2cc(=O)n3nc(C4CC4)sc3n2)cc1	·	-0.5%	·	-6.1%	-4.4%	-1.8%
COc1cccc(-c2ccc3c(N)c(C(=O)Nc4ccc(Cl)cc4F)sc3n2)c1	·	-23.8%	·	-18.4%	-21.0%	?
Cc1ccc(C)c(NC(=O)c2ccccc2NS(=O)(=O)c2cc([N+](=O)[O-])ccc2C)c1	-0.8%	3.26µM*	?	2.51µM*	-40.8%	4.11µM*
CCOC(=O)c1c(C)oc2c1c1c(c3ccccc32)OCN(Cc2ccccn2)C1	-12.7%	?	-75.3*	?	-25.5%	?
CCOC(=O)N1CCC(NC(=O)c2cc(COc3ccccc3SC)on2)CC1	·	3.66µM*	-22.4	-26.2%	-16.8%	1.46µM*
Cc1c(C)c(C)c(S(=O)(=O)NCCc2ccncc2)c(C)c1C	-2.1%	2.3%	67.4	?	-3.7%	?
CCCC(=O)N1CCC1(C)C(=O)NS(=O)(=O)c1ccc(C)cc1 (configuration not stated)	·	-6.6%	-4.9	-0.2%	-23.3%	6.1%
COc1cccc2c1C1COC3C4CC(C(=O)O)C(C(C2)N13)N4C (configuration not stated)	7.2%	5.17µM*	-22.0	?	-44.9%	11.6µM*
SMILES	ASM inhibitor	TDP1 cell CPT	IL-1B inflam inh	TGFb SMAD3 inh	HepG2 tox	DT40 TDP1 no CPT
O=C1c2ccccc2C(c2nnnn2-c2ccc3c(c2)OCCO3)N1Cc1ccccc1 (configuration not stated)	·	?	41.0	·	·	?
COc1ccc(OC)c(-c2csc(NC(=O)CSc3ccc([N+](=O)[O-])cc3)n2)c1	-1.2%	?	-68.5*	?	-31.9%	16.4µM*
CCOCCc1nnc(NC(=O)C(=O)c2cc(C)n(-c3ccc(Cl)cc3)c2C)s1	·	?	·	?	-13.2%	?
CCC(=O)NC(c1ccc(Cl)cc1Cl)c1ccc2cccnc2c1O (configuration not stated)	-7.6%	5.17µM*	-85.5*	?	-21.0%	5.17µM*
CCOC(=O)C(NC(=O)c1ccc(Cl)cc1Cl)(Nc1ccc(C)cc1)C(F)(F)F (configuration not stated)	-0.4%	23.1µM*	-20.8	-16.6%	-41.9%	16.4µM*
CC1Cc2ccccc2N1C(=O)Cn1cnc2c1c(=O)n(C)c(=O)n2C (configuration not stated)	5.3%	?	i	-8.3%	0.7%	23.1µM*
CCc1nc(N2CCC3(CC2)OCCO3)c2nnn(Cc3ccccc3Cl)c2n1	-5.0%	?	?	-5.8%	-19.5%	16.4µM*
Cc1ccc(C(=O)OC2=C(C(=O)c3ccccc3)N(C)S(=O)(=O)c3ccccc32)cc1	·	?	·	?	-42.9%	?
